Data reported in the supplement of paper PMC6555819.

Columns and labels:
Assay in all cases: PBM binding z-score (relative to random genomic background probes); higher = stronger binding; sequences stand for … in GC…GCGATTGACAGCGTAGAATGAAGG
[1] = system: FXR:RXRa (NR concentration 270 nM, RXRa partner concentration 90 nM)
Summary of the method: (§1)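 On custom Agilent 4×180K arrays, double-stranded probes with 34-nt variable regions carried direct-repeat seeds, single-nucleotide variants, half-site ablations or random human genomic background. Ligand-free nuclear receptor dimers were applied for 1 h, and binding was read with antibodies against each partner (one per run). Binding z-scores come from regression-normalized fluorescence, with the random background probes as reference.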

[2] = system: LXRa:RXRa (NR concentration 270 nM, RXRa partner concentration 90 nM)
Summary of the method: as §1

[3] = system: LXRa homodimer (NR concentration 270 nM)
Summary of the method: as §1

[4] = system: LXRb:RXRa (NR concentration 270 nM, RXRa partner concentration 90 nM)
Summary of the method: as §1

[5] = system: LXRb homodimer (NR concentration 270 nM)
Summary of the method: as §1

[6] = system: PPARa:RXRa (NR concentration 270 nM, RXRa partner concentration 90 nM)
Summary of the method: as §1

[7] = system: PPARg:RXRa (NR concentration 180 nM, RXRa partner concentration 90 nM)
Summary of the method: as §1

[8] = system: PPARg:RXRa 270nM:90nM, anti-RXR (NR concentration 270 nM, RXRa partner concentration 90 nM)
Summary of the method: as §1

[9] = system: PPARg:RXRa 30nM:10nM, anti-RXR (NR concentration 30 nM, RXRa partner concentration 10 nM)
Summary of the method: as §1

[10] = system: PPARg:RXRa 90nM:30nM, anti-RXR (NR concentration 90 nM, RXRa partner concentration 30 nM)
Summary of the method: as §1

[11] = system: PPARg:RXRa DBDmut IVT, anti-RXR (DBD mutation: RXRa K156A/R161A, NR concentration 270 nM, RXRa partner concentration 90 nM)
Summary of the method: as §1

[12] = system: PPARg:RXRa IVT, anti-PPARg (NR concentration 270 nM, RXRa partner concentration 90 nM)
Summary of the method: as §1

[13] = system: PPARg DBDmut:RXRa IVT, anti-PPARg (DBD mutation: PPARg1 K132A/R137A, NR concentration 270 nM, RXRa partner concentration 90 nM)
Summary of the method: as §1

[14] = system: PPARg DBDmut IVT, anti-PPARg (DBD mutation: PPARg1 K132A/R137A, NR concentration 270 nM)
Summary of the method: as §1

[15] = system: PPARg homodimer (NR concentration 180 nM)
Summary of the method: as §1

[16] = system: PXR:RXRa (NR concentration 270 nM, RXRa partner concentration 90 nM)
Summary of the method: as §1

[17] = system: PXR homodimer (NR concentration 270 nM)
Summary of the method: as §1

[18] = system: RARa:RXR (NR concentration 270 nM, RXRa partner concentration 90 nM)
Summary of the method: as §1

[19] = system: RARa homodimer (NR concentration 270 nM)
Summary of the method: as §1

[20] = system: RARb:RXRa (NR concentration 270 nM, RXRa partner concentration 90 nM)
Summary of the method: as §1

Sequence | PBM binding z-score [1] | PBM binding z-score [2] | PBM binding z-score [3] | PBM binding z-score [4] | PBM binding z-score [5] | PBM binding z-score [6] | PBM binding z-score [7] | PBM binding z-score [8] | PBM binding z-score [9] | PBM binding z-score [10] | PBM binding z-score [11] | PBM binding z-score [12] | PBM binding z-score [13] | PBM binding z-score [14] | PBM binding z-score [15] | PBM binding z-score [16] | PBM binding z-score [17] | PBM binding z-score [18] | PBM binding z-score [19] | PBM binding z-score [20]
TCAGACAGGTGAAGGTATCTCAGGTACGCAGTCG | 0.108 | 0.719 | -0.00263 | 0.477 | -0.0583 | 0.944 | 0.741 | 2.22 | 3.93 | 3.03 | 2.51 | 0.967 | -0.232 | 0.111 | 0.602 | 0.375 | 0.13 | 0.509 | 0.153 | 1.08
CCTTACGGGTTACGAGGTTATAGCACGACGAGCG | 1.8 | 2.11 | 0.0451 | 1.8 | -0.317 | 3.36 | 2.89 | 3.03 | 0.671 | 1.8 | 1.39 | 2.73 | -0.246 | 1.02 | 1.32 | 1.95 | 0.0657 | 2.76 | 0.573 | 1.58
TCTTGTAGATCAACAGGAGGTTAAGAAAGATCGA | 0.227 | 1.19 | 0.133 | 0.709 | -0.3 | 1.22 | -0.0134 | 1.2 | 2.19 | 1.56 | 1.3 | 0.568 | 0.392 | 0.445 | 0.0227 | 0.753 | -0.259 | 0.995 | -0.178 | 0.617
GGAACGAGGGCAAAGTTGGTAGCATCTGTCGACG | 1.06 | 0.577 | -0.241 | 0.306 | -0.429 | 3.14 | 5 | 5.51 | 4.45 | 5.44 | 4.05 | 3.9 | 0.127 | -0.27 | 0.782 | 0.589 | -0.136 | 0.765 | -0.548 | 2.31
ACTAGCAGGCCAACGGTCACTCAAGATTAGTCCG | -0.155 | -0.0207 | 0.0255 | -0.508 | -0.572 | 1.37 | 2.56 | 3.92 | 2.08 | 3.72 | 1.21 | 1.38 | -0.412 | -0.352 | 0.237 | -0.526 | -0.588 | 0.0763 | -0.817 | 1.64
CAAACTAGGTCAAAGGTTAAAGTCGAGCCAACCA | 7.41 | 5.99 | 2.37 | 5.56 | 1.22 | 7.61 | 13.6 | 11.3 | 13 | 13.7 | 8.92 | 9.36 | 6.93 | 5.38 | 5.15 | 5.99 | 0.433 | 8.12 | 2.07 | 5.01
CATAGTTGGTCAGGAGGTCACACACCGGATATGA | 3.73 | 3.38 | 1.98 | 3.28 | 0.669 | 4.18 | 3.64 | 3.65 | 1.73 | 3.1 | 1.15 | 3.71 | 1.32 | 0.996 | 3.84 | 4.52 | 1.13 | 5.4 | 1.99 | 3.73
ATCGAAAGGTCGAAGGTGAGGATACCCACCCGAA | 4.08 | 3.68 | 0.155 | 2.73 | 0.724 | 4.69 | 4.61 | 5.07 | 2.25 | 4.11 | 0.202 | 2.45 | 0.792 | 0.619 | 1.6 | 3.14 | 0.0224 | 4.45 | 0.541 | 3.66
TCTTGTAGATCAATAAAGGTTAAGAAAGTGCGCT | 1.03 | 4.33 | 0.774 | 2.36 | 0.274 | 2.32 | 0.49 | 2.26 | 2.99 | 2.82 | 2.1 | 1.29 | 0.661 | 1.24 | 1.33 | 3.04 | 0.584 | 2.3 | 1.6 | 1.53
AGTCAACGTTCAGGACGAGGTAACGTAAAGCACG | -0.0969 | -0.468 | -0.628 | -0.496 | -0.581 | -0.416 | 0.73 | -0.278 | -0.327 | -0.0729 | -0.667 | -0.129 | -0.279 | -0.261 | -0.431 | -0.527 | -0.514 | 0.104 | -0.202 | 0.548
TCTTGTAGATCAATACAGGTTAAGAAAGTGCGCT | 0.747 | 2.01 | 0.393 | 1.23 | 0.0132 | 1.29 | 0.19 | 1.49 | 2.99 | 2.11 | 2.28 | 1.23 | 0.912 | 1.31 | 1.18 | 1.76 | 0.308 | 1.1 | 0.461 | 0.5
TCTGCTAGGTCAATTGGTCAGCTAACGAGCTGCC | 2.99 | 2.31 | -0.37 | 1.44 | 0.648 | 3.04 | 1.76 | 2.76 | 1.64 | 2.31 | 3.71 | 3.87 | 1.29 | 0.854 | 2.37 | 0.895 | -0.774 | 1.87 | -0.436 | 3.79
TCTTGTAGATCAACAGGAGGTTAAGTAAGATCGA | 0.451 | 1.3 | 0.363 | 1.17 | -0.23 | 1.52 | -0.0593 | 1.22 | 2.44 | 1.51 | 1.56 | 0.854 | 0.235 | 0.997 | -0.29 | 0.916 | -0.272 | 1.46 | 0.0899 | 0.659
